# Test results: the supplement of paper PMC13380429
# Unmarked numbers belong to inactive results.
# Tested on: Vero E6 infected with SARS-CoV-2
# Experiment: inhibition of SARS-CoV-2 cytopathic effect; higher = more antiviral protection, active = above 15
# Conditions: 48 h
SMILES,inhibition of SARS-CoV-2 cytopathic effect (1 nM) [%],inhibition of SARS-CoV-2 cytopathic effect (8.33 nM) [%],inhibition of SARS-CoV-2 cytopathic effect (100 nM) [%],inhibition of SARS-CoV-2 cytopathic effect (833.33 nM) [%],inhibition of SARS-CoV-2 cytopathic effect (10000 nM)
CN1CCCCC1Cn1cc(C(=O)c2cc([N+](=O)[O-])ccc2I)c2ccccc21 (stereo not given),-0.48,0.44,0.04,-2.69,4.92%
CC(C)(C)NC[C@H](O)COc1nsnc1N1CCOCC1 [timolol],-1.77,0.61,-1.85,3.77,0.96%
Cn1ncc(Cl)c1-c1cc(C(=O)N[C@H](CN)Cc2ccc(F)c(F)c2)oc1Cl [uprosertib],-2.98,-0.16,-1.46,0.21,-3.53%
CC(=O)O[C@H]1CC[C@@]2(C)C(=CC[C@@H]3[C@@H]2CC[C@]2(C)C(c4cccnc4)=CC[C@@H]32)C1 [abiraterone-acetate],-0.73,0.99,-0.37,-1.43,-0.75%
COC(=O)Nc1nc2cc([S+]([O-])c3ccccc3)ccc2[nH]1 (stereo not given) [oxfendazole],3.62,1.23,6.94,0.7,-1.5%
NC(=O)Nc1cc(-c2cccc(F)c2)sc1C(=O)N[C@H]1CCCNC1,-2.18,0.53,-2.2,-4.24,-19.5%
COc1ccc2cc1Oc1ccc(cc1)C[C@H]1c3c(cc4c(c3Oc3cc5c(cc3OC)CCN(C)[C@@H]5C2)OCO4)CCN1C [cepharanthine],-0.29,-1.27,-1.35,-2.66,21.3% (active)
C[C@H](N)C(=O)N[C@@]1(C(=O)O)C[C@@H](Sc2nnc[nH]2)[C@H]2[C@H](C(=O)O)[C@H]21,-2.66,-4.35,-3.65,-1.13,0.56%
CCCCCCCCNC(C)C(O)c1ccc(SC(C)C)cc1 (stereo not given) [suloctidil],0.05,-0.56,-0.38,0.21,-0.41%
OB1OCc2cc(F)ccc21 [tavaborole],-0.98,1.46,-1.21,2.11,-2.53%
C#CC[C@H](c1nc2cc(Cl)ccc2c(=O)n1Nc1ccccc1)N(CCCN)C(=O)c1cccc(Cl)c1F,-0.8,-0.99,0.22,1.38,-9.07%
Cc1coc2c1C(=O)C(=O)c1c-2ccc2c(C)cccc12 [tanshinone-I],1.07,-0.7,0.25,-2.81,-1.34%
COc1cccc(CCc2ccccc2OCC(CN(C)C)OC(=O)CCC(=O)O)c1 (stereo not given) [sarpogrelate],-0.45,-1.71,-2.81,-0.22,-1.72%
OC[C@H]1O[C@@H](Oc2ccc(O)cc2)[C@H](O)[C@@H](O)[C@@H]1O [arbutin],-0.81,0.67,0.6,-2.34,0.83%
OCCC#Cc1nc(-c2ccc(F)cc2)c(-c2ccncc2)n1CCCc1ccccc1,2.21,-1.75,-1.41,0.51,2.27%
N#CCC(=O)c1ccccc1,4.1,4.15,0.67,2.33,-0.41%
Cc1ccccc1-n1c(Cn2ncc3c(N)ncnc32)nc2cccc(C)c2c1=O,-1.01,0.63,0.62,-3.58,54.3% (active)
NC(N)=Nc1nc(CSCC/C(N)=N/S(N)(=O)=O)cs1 [Famotidine],1.28,0.44,-0.39,-0.03,-0.45%
